Compound activity as filed in PubChem BioAssay.
CHT block: human CHT choline transport inhibition; actives 0.86% (n = 310,000); Q9GZV3; B-score at 10 µM; CHT-expressing cells, membrane potential dye, choline response; hits give low values;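 active means B-score over 3 SD under the library average, and starting fluorescence ratio not unusually high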;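 further: choline stimulus applied at its EC90 after an EC20 pre-addition; B-score computed on integrated fluorescence ratio after choline addition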
Kir21 block: inhibitors of mouse Kir2.1 inward-rectifier potassium channel | actives 0.85% (n = 310,000) | HEK293-Kir2.1, FluxOR thallium flux fluorescence; hits give low values | B-score at 10 µM;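 active means fluorescence ratio B-score at or below minus 3 SD of library scores, with starting-brightness B-score within 2 SD, cut at about -4.2 in these data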;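 further: channel flux triggered by added potassium and thallium sulfate stimulus; B-score of peak minus minimum fluorescence over baseline after thallium stimulus; more negative B-score means stronger Kir2.1 block with less thallium influx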
ANO1 block: mouse TMEM16A channel inhibition, primary screen | normalized B-score (activity score, 25-100; higher = stronger inhibition) at 10 µM | HEK293 TMEM16A/YFP iodide influx fluorescence, ionomycin | actives 1.2% (n = 310,000) | Q8BHY3;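 active means ratio plate-corrected score three or more library SD toward inhibition, starting fluorescence score within five deviations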;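 further: score derived from kinetic fluorescence span divided by baseline fluorescence per well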
Target sequence (Q8BHY3 whole entry, looked up): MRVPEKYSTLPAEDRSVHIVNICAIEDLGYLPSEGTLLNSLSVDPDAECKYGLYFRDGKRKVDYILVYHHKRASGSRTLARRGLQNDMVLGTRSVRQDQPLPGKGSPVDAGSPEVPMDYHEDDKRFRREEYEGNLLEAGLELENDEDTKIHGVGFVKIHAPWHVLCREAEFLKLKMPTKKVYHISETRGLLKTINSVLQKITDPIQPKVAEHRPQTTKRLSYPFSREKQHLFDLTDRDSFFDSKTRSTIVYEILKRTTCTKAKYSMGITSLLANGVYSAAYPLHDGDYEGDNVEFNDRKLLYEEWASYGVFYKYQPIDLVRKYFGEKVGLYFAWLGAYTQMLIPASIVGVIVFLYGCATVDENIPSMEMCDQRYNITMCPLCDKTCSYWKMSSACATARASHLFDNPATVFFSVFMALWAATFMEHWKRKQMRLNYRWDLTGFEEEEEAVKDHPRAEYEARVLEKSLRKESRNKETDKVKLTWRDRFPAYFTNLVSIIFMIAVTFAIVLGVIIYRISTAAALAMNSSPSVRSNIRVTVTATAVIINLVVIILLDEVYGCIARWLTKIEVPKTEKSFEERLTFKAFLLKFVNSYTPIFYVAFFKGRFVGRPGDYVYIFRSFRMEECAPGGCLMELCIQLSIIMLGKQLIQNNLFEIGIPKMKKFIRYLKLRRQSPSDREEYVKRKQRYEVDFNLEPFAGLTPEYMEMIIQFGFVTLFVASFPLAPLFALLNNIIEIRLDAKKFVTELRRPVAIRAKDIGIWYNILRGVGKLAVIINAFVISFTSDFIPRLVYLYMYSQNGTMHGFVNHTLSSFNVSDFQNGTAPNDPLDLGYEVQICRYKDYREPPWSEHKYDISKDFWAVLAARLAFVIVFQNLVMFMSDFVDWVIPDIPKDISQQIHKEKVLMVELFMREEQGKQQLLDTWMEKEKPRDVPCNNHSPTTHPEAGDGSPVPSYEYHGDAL
ANO1 activ: activates or potentiates the mouse TMEM16A chloride channel. B-score at 10 µM. Q8BHY3. actives 0.3% (n = 340,000). HEK293 TMEM16A/YFP-H148Q/I152L, iodide quench fluorescence; hits give low values. AID 623877;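 active means fluorescence-ratio B-score plate-corrected deviation score at least 3 library SD below zero, with starting fluorescence score within 5 deviations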;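 further: channel opened by trigger with iodide after compound preincubation; score built on the fluorescence ratio of max minus min over baseline; more negative score means more quench and so TMEM16A activation or potentiation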
Rce1 inhib: inhibitors of yeast Ras-converting enzyme; actives 0.27% (n = 290,000); calls only; AID 2563; yeast membranes, quenched prenylated peptide cleavage fluorescence;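 active means fall in fluorescence gain of 50% or more versus controls, with final raw signal at or below 3038400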;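 further: plate controls were neutral control wells for no effect and wells lacking membranes for full effect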
CHT allo act: allosteric activators of human choline transporter CHT. actives 0.49% (n = 310,000). CHT-expressing cells, membrane potential dye, choline EC20; hits give high values; LV-AA mutant CHT in HEK293 cells. AID 488977. Q9GZV3. B-score at 10 µM;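 active means initial fluorescence not abnormally high and integrated response B-score, plate-corrected, over 3 SD above library mean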
CHT block conf: confirmation of human choline transporter CHT inhibitors; shares compounds with CHT block; AID 493221; actives 70% (n = 2,400); CHT-expressing cells, choline membrane potential dye; LV-to-AA substituted CHT, HEK293 cells; CHT activity remaining % of control (hits give low values), % at 10 µM;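 active means choline transporter activity left, mean of duplicates at 10 µM, below buffer-only control mean minus 3 SD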;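 further: depolarization triggered by choline at its EC90 following an EC20 pre-addition; 0% = hemicholinium-3 full block and 100% = buffer-only control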
HEK293 MPD ctr: activity in parental HEK293 cells lacking CHT; AID 493222; membrane potential ratio readout (active if shifted either direction beyond buffer ±3SD; no single direction) at 10 µM; shares compounds with CHT block; actives 4% (n = 2,400); membrane potential dye, choline response; active = decrease or increase beyond buffer ±3SD;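 further: parental cells lack the transporter so any hit is non-specific; ratio is peak minus trough fluorescence over baseline after EC90 choline challenge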
Active calls of the source: *; i = inactive; · = no result given. Sampled rows, rich in hits. Any-hit rate of the full collection: about 3.2%.

SMILES	CHT block	Kir21 block	ANO1 block	ANO1 activ	Rce1 inhib	CHT allo act	CHT block conf	HEK293 MPD ctr
Cc1cccc(C(=O)N[C@H](C(=O)Nc2ccc(C)c(S(=O)(=O)N(C)C)c2)C(C)C)c1	i	1.9	i	i	i	i	·	·
O=C(NCC(c1ccco1)N1CCCCC1)c1cccc(NS(=O)(=O)c2ccc(Br)cc2)c1 (configuration not stated)	-11*	-1.3	i	i	i	i	37%*	i
CCc1ccc(OCc2n[nH]c(=S)n2Cc2ccccc2)cc1	-6.5*	0.13	i	i	i	i	68%*	i
CCC(C)Nc1nc2c(c(=O)[nH]c(=O)n2C)n1CCCc1ccccc1 (configuration not stated)	i	-0.4	i	i	·	i	·	·
CN(Cc1ccccc1)C(=S)Nc1ccc2nc3n(c(=O)c2c1)CCCCC3	-7*	0.01	i	i	i	i	i	i
O=C(Cn1nc(C(F)(F)F)c2c1CCCC2)NC1CCCC1	-5.8*	1.4	i	i	i	i	52%*	i
Cc1cc(C)c(S(C)(=O)=O)c(S(=O)(=O)c2ccc(Cl)cc2)n1	i	0.17	i	i	i	i	·	·
Cn1c(=N)n(CC(O)c2ccco2)c2ccccc21 (configuration not stated)	i	-0.14	i	i	i	i	·	·
O=C(CN(C(=O)CCC(=O)Nc1nccs1)c1ccccc1F)NCc1ccc(F)cc1	i	1	i	i	i	i	·	·
Cc1ccc(CN(C(=O)C(F)(F)F)C(C(=O)NC2CCCCC2)c2ccco2)cc1 (configuration not stated)	i	-0.23	i	i	i	i	·	·
CC(C)c1nc(C(=O)N2CCCC(CCC(=O)N(C)CCc3ccccn3)C2)cs1 (configuration not stated)	-5.4*	-1	i	i	i	i	i	i
C1=C2C[N+]3(CCCC3)CC2Cc2ccc3ccccc3c21 (configuration not stated)	-7.6*	0.65	i	i	i	i	46%*	2.6*
CN(Cc1ccccc1)C(=O)COC(=O)CN1C(=O)c2ccccc2C1=O	·	·	·	i	·	·	·	·
c1ccc(CCN2CCN(c3ncnc4c3cnn4-c3ccccc3)CC2)cc1	-5.3*	1.3	i	i	i	i	34%*	i
CC1CN(C(=O)CSc2nnc(CNC(=O)c3ccc(S(=O)(=O)N(C)C)cc3)o2)CC(C)O1 (configuration not stated)	i	-0.97	i	i	i	i	·	·
Cc1ccc(/C=N/Nc2cc(C)nc(NCc3ccccc3)n2)cc1	i	-0.3	i	i	i	i	·	·
COC(=O)CNC(c1ccccc1)c1cc(Br)ccc1N (configuration not stated)	i	-0.55	i	i	i	i	·	·
CCCN(CCC)c1nc(N(CCC)CCC)[nH]c(=O)n1	-5.1*	1.1	i	i	i	i	64%*	i
COc1cccc(CNCC(O)(c2ccc(Cl)cc2)c2ccc(Cl)cc2)c1	i	-0.38	i	i	i	i	·	·
CCCCN(CCCC)S(=O)(=O)c1ccc(NC(=O)c2ccc([N+](=O)[O-])cc2Cl)cc1	-6.2*	-3.5	i	i	i	i	70%*	i
COc1ccc2nc(C(F)(F)Cl)c(C#N)c(N)c2c1	i	-0.26	i	i	i	i	·	·
CC1CCCN(c2ccc3nc4ccccc4c(=O)n3n2)C1 (configuration not stated)	i	0.2	i	i	i	i	·	·
O=C(Nc1ccc(S(=O)(=O)N2CCOCC2)cc1)c1ccc(Cl)cc1Cl	-6.4*	-0.02	i	i	i	i	43%*	i
COc1cc2nc(Nc3ccc(C)c(Cl)c3)nc(N)c2cc1OC	i	-0.1	i	i	i	i	·	·
COC(=O)c1ccc(C(=O)N2CCCC(Nc3ccc(C(C)C)cc3)C2)nc1 (configuration not stated)	-5.2*	-0.95	i	i	i	i	58%*	i
SMILES	CHT block	Kir21 block	ANO1 block	ANO1 activ	Rce1 inhib	CHT allo act	CHT block conf	HEK293 MPD ctr
CC1CCN(Cc2c(C#N)c3ccccc3n2C)CC1	i	-2	i	i	i	i	·	·
COc1ccccc1N1CCN(C(=O)CSc2ncccc2-c2nc3ccccc3[nH]2)CC1	i	0.39	i	i	i	i	·	·
COC(=O)C1=CNC=C(C(=O)OC)C1c1ccccc1Cl	i	·	i	i	·	i	·	·
CNc1nc(SC)nc2ccsc12	-14*	-0.15	i	i	i	i	4.2%*	i
CC1CCN(C(=O)CCc2nnc3ccc(N4CCC5(CC4)OCCO5)nn23)CC1	i	0.37	i	i	i	i	·	·
CN(C)CCCn1c(=O)n(CCc2ccccc2)c(=O)c2c3c(sc21)CCCCC3	-7.8*	-3	i	i	i	i	31%*	i
CCn1c(N2CCN(S(=O)(=O)c3ccc(OC)cc3)CC2)nc2ccccc21	-7.9*	0.68	i	i	i	i	71%*	i
Cc1ccc(C(OCC(C)(C)C[N+](C)(C)C)c2ccccc2)cc1 (configuration not stated)	i	0.33	i	i	i	i	·	·
CCCn1c(CC)nc([N+](=O)[O-])c1Sc1ccc(C)cc1	i	0.2	i	i	i	i	·	·
Nc1nc(SCC(=O)Nc2ccc3c(c2)OCO3)n[nH]1	-5.1*	0.86	i	i	i	i	i	i
C1=CC2=NC34CCCCC3CC3=C(CCCC3)N4C2=CC1=NC1CCCCC1 (configuration not stated)	i	0.06	i	i	i	i	·	·
O=C(OCC(=O)N1CCc2ccccc2C1)c1cc(=O)[nH]c2ccccc12	i	-0.06	i	i	i	i	·	·
COCCCNC(=O)c1ccc(OC)c(OC2CCN(C(C)C)CC2)c1	-6*	-0.39	i	i	i	i	36%*	i
COC(=O)/C(=C/c1cn(C(C)=O)c2ccccc12)[N+](=O)[O-]	·	·	·	i	·	·	·	·
Cc1ccc(-c2csc3nc(SCC(=O)Nc4ccc(Cl)c(C(=O)O)c4)[nH]c(=O)c23)cc1	-5.6*	0.03	i	i	i	i	67%*	i
CCOC(=O)c1cc2c(s1)-c1c(C)cccc1OC2	-6.8*	-1	i	i	i	i	68%*	i
CC(=O)/C(C#N)=C1\NC(=O)C(Cc2ccc(C)c(Cl)c2)S1 (configuration not stated)	-7*	0.09	i	i	i	i	i	i
